# Source: the supplement of paper PMC10849652
# Targets with a hit are over-represented here; the source holds about 8,800 in all. About 0.5% of all pairs of compound and target were hits. A number with no mark means an inactive call.
# Tests used:
# Test in all cases: log2 fold change, soluble protein after heating vs DMSO (PISA); higher = thermal stabilisation; K562 lysate, 10 uM; active = over 0.2 and 3.5 SD of the protein, either way, in both replicates (recomputed)
# erlotinib = compound: C#Cc1cccc(Nc2ncnc3cc(OCCOC)c(OCCOC)cc23)c1 [erlotinib]
# Summary of the method: (§1)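 K562 pellets were dounce-homogenised in PBS pH 7.4 containing 1 mM MgCl2, and the crude extract, at 1 mg/mL protein, was exposed to 10 μM compound for 30 min. Aliquots were heated for 3 min across 48°C-58°C, pooled, brought to 0.5% NP-40 at 4°C and spun at 21,000xg for 90 min, with the supernatant taken as soluble protein. TMTpro 16plex LC-MS/MS with equalised channel sums quantified that protein. Values are log-two fold changes in thermal stability relative to solvent controls, taken from duplicates.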
# [1] = compound: C/C(=N\NC(=O)C1=CC(=CC=C1)S(=O)(=O)N2CCOCC2)/C3=C(C=CC(=C3)Cl)O
# Summary of the method: as §1
# [2] = compound: C1=CC(=CC=C1C2=NC3=C(N2)C=C(C=C3)C(=O)N)OC4=CC=C(C=C4)Cl
# Summary of the method: as §1
# [3] = compound: C1=CC2=C(C=CC(=C2)/C=C\3/C(=O)NC(=NCC4=CC=CS4)S3)N=C1
# Summary of the method: as §1
# [4] = compound: C1=CC2=NC=CN=C2C=C1/C=C/3\C(=O)NC(=O)S3
# Summary of the method: as §1
# [5] = compound: C1=CC=C(C=C1)C2=NC(=C(N2)C3=CC=NC=C3)C4=CC(=C(C=C4)Cl)O
# Summary of the method: as §1
# [6] = compound: C1=CC=C2C(=C1)C3=NNC4=CC=CC(=C43)C2=O
# Summary of the method: as §1
# [7] = compound: C1CCN(C1)C(=O)NC2=CC=CC(=C2)NC3=NC=C(C(=N3)NCCC4=CN=CN4)Br
# Summary of the method: as §1
# [8] = compound: C1CN(CCC1(CC2=CC=C(C=C2)Cl)N)C3=NC=NC4=C3C=CN4
# Summary of the method: as §1
# IRAK-1-4 Inhibitor I = compound: C1COCCN1CCN2C3=CC=CC=C3N=C2NC(=O)C4=CC(=CC=C4)[N+](=O)[O-] [IRAK-1-4 Inhibitor I]
# Summary of the method: as §1
# Chain of UniProt Q9Y2X9 (Q9Y2X9 whole entry, looked up): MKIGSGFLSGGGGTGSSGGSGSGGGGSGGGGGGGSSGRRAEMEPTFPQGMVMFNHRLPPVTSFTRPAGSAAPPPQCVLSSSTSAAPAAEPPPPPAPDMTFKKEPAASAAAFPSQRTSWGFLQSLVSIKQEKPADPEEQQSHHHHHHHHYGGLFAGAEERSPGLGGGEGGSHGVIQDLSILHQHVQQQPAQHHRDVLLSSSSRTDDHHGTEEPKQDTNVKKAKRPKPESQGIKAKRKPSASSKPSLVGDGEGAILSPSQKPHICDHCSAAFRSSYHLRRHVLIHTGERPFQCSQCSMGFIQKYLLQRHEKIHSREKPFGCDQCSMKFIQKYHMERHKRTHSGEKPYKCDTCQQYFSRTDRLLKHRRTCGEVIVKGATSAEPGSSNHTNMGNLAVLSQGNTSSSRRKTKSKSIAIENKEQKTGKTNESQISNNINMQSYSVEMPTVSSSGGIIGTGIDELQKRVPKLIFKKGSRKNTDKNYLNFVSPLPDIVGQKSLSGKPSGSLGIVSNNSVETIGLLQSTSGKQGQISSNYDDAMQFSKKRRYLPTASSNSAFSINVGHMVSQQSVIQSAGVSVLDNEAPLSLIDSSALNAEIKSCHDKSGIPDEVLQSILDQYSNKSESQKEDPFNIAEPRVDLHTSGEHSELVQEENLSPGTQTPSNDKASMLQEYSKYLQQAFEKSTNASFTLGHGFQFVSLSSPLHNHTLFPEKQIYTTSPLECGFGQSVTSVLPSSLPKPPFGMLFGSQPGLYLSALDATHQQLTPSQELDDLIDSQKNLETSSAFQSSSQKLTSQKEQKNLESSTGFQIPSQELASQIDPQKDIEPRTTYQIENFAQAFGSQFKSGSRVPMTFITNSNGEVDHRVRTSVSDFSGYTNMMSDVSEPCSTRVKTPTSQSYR
# Chain of UniProt P50552 (P50552 whole entry, looked up): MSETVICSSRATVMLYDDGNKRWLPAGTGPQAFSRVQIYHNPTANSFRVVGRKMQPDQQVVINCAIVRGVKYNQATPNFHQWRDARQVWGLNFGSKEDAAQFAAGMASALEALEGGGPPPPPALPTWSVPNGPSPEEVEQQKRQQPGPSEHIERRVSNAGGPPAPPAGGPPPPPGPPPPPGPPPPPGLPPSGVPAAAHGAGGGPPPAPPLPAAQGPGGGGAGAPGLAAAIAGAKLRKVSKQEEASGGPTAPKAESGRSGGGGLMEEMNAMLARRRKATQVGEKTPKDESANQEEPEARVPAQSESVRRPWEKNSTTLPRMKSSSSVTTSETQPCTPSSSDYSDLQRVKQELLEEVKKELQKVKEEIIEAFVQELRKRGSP
# Chain of UniProt Q8IX07 (Q8IX07 whole entry, looked up): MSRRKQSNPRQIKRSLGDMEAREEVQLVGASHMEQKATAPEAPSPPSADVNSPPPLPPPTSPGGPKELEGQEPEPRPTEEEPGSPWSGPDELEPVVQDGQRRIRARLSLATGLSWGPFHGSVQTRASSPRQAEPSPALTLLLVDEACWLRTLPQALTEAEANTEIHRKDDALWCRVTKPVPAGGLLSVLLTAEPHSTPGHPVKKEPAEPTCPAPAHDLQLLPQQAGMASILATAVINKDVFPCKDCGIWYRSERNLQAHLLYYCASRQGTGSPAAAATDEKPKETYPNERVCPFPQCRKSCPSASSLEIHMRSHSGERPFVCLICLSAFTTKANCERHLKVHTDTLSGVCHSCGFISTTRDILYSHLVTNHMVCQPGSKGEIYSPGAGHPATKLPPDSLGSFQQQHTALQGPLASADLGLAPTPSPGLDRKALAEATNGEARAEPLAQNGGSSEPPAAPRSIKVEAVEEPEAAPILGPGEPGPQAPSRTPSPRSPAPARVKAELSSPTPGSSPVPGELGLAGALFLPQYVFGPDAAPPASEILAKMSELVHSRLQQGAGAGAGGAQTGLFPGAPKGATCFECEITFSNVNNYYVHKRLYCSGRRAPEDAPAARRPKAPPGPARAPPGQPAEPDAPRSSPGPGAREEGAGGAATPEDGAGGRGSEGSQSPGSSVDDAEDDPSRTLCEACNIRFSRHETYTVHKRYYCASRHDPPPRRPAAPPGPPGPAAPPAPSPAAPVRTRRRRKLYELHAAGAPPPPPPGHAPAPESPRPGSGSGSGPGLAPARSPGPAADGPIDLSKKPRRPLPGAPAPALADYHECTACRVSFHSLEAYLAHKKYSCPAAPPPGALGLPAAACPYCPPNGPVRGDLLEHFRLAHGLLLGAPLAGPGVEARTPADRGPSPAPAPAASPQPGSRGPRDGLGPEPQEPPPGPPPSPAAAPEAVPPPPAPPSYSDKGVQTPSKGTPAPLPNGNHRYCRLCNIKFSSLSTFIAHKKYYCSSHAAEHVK
# Chain of UniProt Q96IR2 (Q96IR2 whole entry, looked up): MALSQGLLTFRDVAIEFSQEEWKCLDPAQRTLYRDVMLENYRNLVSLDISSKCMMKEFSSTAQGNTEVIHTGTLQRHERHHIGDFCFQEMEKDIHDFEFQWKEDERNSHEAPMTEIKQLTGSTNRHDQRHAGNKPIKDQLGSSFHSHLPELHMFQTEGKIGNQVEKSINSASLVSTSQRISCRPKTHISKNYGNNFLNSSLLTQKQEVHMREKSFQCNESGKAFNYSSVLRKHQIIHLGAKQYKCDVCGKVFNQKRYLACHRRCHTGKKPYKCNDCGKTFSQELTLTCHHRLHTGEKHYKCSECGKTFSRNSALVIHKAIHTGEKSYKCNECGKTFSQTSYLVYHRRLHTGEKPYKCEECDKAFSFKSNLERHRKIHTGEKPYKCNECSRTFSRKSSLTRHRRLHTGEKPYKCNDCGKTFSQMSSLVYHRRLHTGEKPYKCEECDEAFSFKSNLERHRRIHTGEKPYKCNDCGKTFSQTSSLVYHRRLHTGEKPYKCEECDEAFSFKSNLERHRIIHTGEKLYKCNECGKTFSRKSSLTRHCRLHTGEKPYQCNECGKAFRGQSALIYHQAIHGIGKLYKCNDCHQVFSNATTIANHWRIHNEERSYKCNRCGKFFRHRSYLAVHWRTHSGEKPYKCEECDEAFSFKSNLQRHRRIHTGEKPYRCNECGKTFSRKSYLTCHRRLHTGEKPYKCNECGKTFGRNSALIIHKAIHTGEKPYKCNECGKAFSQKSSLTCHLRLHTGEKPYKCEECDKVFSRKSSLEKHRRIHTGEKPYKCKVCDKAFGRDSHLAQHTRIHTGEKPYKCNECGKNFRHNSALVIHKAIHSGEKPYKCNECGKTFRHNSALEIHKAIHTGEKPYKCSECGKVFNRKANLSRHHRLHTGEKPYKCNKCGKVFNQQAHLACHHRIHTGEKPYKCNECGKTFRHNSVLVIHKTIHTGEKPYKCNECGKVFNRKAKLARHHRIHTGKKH
# Chain of UniProt Q14694 (Q14694 whole entry, looked up): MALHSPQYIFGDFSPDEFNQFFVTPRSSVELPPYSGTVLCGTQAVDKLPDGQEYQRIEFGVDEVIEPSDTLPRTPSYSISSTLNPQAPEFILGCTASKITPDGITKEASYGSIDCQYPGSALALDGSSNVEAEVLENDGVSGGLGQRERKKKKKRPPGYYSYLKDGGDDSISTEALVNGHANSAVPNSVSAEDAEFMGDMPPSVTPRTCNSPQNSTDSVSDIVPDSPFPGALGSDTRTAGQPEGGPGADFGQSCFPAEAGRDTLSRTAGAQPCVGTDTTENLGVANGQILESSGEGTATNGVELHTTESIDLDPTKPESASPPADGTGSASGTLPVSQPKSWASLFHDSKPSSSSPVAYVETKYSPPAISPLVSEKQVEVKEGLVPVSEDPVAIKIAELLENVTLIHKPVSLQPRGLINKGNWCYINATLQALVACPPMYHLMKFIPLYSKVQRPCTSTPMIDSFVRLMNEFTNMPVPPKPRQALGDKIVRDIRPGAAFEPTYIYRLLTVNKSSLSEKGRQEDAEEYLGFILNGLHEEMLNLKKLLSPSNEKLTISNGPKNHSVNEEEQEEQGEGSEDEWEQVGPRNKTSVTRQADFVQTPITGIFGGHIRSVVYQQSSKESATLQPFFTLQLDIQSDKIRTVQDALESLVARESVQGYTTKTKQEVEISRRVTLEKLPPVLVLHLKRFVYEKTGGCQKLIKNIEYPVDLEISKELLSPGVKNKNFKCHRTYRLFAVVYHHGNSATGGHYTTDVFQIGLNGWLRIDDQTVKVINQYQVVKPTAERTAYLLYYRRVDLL
# Chain of UniProt P58557 (P58557 whole entry, looked up): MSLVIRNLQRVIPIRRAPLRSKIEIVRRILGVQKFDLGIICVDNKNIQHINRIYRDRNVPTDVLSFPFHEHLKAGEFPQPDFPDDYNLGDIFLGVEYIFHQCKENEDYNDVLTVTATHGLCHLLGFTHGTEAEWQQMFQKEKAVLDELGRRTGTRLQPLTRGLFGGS
# Chain of UniProt Q5MNZ9 (Q5MNZ9 whole entry, looked up): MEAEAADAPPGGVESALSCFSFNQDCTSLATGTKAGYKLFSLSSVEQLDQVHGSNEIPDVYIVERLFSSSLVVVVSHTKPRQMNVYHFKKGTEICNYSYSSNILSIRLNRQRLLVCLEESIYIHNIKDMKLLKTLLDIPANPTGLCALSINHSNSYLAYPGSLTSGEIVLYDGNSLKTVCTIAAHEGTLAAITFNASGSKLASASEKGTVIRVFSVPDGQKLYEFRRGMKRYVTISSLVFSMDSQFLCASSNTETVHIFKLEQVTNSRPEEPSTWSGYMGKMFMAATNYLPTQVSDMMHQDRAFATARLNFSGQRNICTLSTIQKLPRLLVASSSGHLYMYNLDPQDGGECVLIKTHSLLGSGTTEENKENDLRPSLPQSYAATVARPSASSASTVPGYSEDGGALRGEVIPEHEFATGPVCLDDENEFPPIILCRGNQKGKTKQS
# Chain of UniProt Q9UL40 (Q9UL40 whole entry, looked up): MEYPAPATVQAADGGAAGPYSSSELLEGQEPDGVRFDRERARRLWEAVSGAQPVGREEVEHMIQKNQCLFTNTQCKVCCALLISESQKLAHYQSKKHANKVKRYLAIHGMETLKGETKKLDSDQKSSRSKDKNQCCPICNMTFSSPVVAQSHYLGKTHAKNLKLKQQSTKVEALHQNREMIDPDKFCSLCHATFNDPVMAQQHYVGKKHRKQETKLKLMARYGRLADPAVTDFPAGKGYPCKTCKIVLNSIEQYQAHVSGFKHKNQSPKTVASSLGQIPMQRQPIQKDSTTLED
Target,log2 fold change (erlotinib),log2 fold change [1],log2 fold change [2],log2 fold change [3],log2 fold change [4],log2 fold change [5],log2 fold change [6],log2 fold change [7],log2 fold change [8],log2 fold change (IRAK-1-4 Inhibitor I)
USP22 (UniProt Q9UPT9),0.072,0.019,-0.025,0.048,-0.022,-0.003,-0.013,-0.021,0.004,-0.005
USP10 isoform 2 (UniProt Q14694),0.022,-0.032,0.01,0.007,-0.017,0.023,-0.028,-0.033,-0.034,-0.005
VAV3 isoform 4 (UniProt Q9UKW4),0.035,1.07,-0.029,-0.144,0.117,0.012,-0.133,0.148,-0.08,-0.017
ZSWIM8 isoform 4 (UniProt A7E2V4),0.025,0.508 (active),-0.053,0.02,-0.044,-0.021,-0.163,-0.239,0.109,-0.122
ZMYM4 (UniProt Q5VZL5),-0.023,-0.068,0.027,0.073,-0.099,0.042,-0.088,-0.09,0.015,0.005
ZFPM1 (UniProt Q8IX07),0.015,0.039,0.047,-0.041,0.005,-0.01,0.021,0.031,-0.01,0.077
ZBTB40 (UniProt Q9NUA8),-0.044,-0.019,-0.014,-0.075,–,-0.045,-0.017,–,–,-0.048
WAC (UniProt Q9BTA9),0.027,0.004,0.027,0.092,-0.064,0.008,-0.076,0.051,0.015,-0.006
VASN (UniProt Q6EMK4),-0.644 (active),–,0.071,–,–,-0.191,–,-0.277,-0.01,0.222
WDHD1 (UniProt O75717),0.013,0.025,-0.004,0.019,0.002,0.006,-0.005,0,0.025,-0.017
WAC isoform 5 (UniProt Q9BTA9),-0.01,–,-0.156,–,–,0.062,–,–,–,0.018
ZYG11A (UniProt Q6WRX3),-0.125,–,-0.059,–,-0.061,-0.04,–,–,–,-0.004
YEATS4 (UniProt O95619),-0.017,-0.018,-0.018,0.045,-0.079,-0.013,-0.027,0.007,0.034,0.002
VASP (UniProt P50552),0.001,-0.028,0.017,-0.006,-0.035,-0.003,-0.02,-0.006,0.035,0.014
YBEY (UniProt P58557),0.101,-0.164,0.009,-0.039,–,–,-0.031,-0.011,0.111,–
VPS11 (UniProt Q9H270),0.049,-0.037,0.014,0.034,0.014,0.011,-0.053,0.003,-0.002,-0.031
ULK3 isoform 4 (UniProt Q6PHR2),0.156,0.149,-0.008,-0.151,-0.053,–,0.177,0.179,0.01,–
URGCP (UniProt Q8TCY9),–,-0.024,–,-0.075,-0.01,-0.038,0.051,–,–,0.022

Target,log2 fold change (erlotinib),log2 fold change [1],log2 fold change [2],log2 fold change [3],log2 fold change [4],log2 fold change [5],log2 fold change [6],log2 fold change [7],log2 fold change [8],log2 fold change (IRAK-1-4 Inhibitor I)
ZFYVE19 isoform 3 (UniProt Q96K21),–,–,–,–,0.038,–,–,–,–,–
UNC13A (UniProt Q9UPW8),0.069,–,0.039,–,–,–,–,–,–,–
WAS (UniProt P42768),0.023,–,0.074,–,-0.149,–,–,0.007,0.026,–
VPS72 (UniProt Q15906),0.056,-0.036,0.046,-0.057,–,-0.04,0.052,0.024,0.059,-0.008
ZNF346 (UniProt Q9UL40),-0.057,–,-0.009,–,-0.035,-0.014,–,0.016,-0.002,0.015
ZKSCAN8 (UniProt Q15776),-0.005,-0.418,-0.148,0.004,–,-0.001,-0.04,0.031,0.006,0.077
WDR6 (UniProt Q9NNW5),0.001,0.01,0.002,0.026,-0.01,0,-0.014,-0.02,0.021,-0.011
ZSCAN21 (UniProt Q9Y5A6),–,–,–,–,–,–,–,-0.022,0.037,–
ZNF281 (UniProt Q9Y2X9),-0.191,–,-0.106,–,–,0.006,–,–,–,0.069
UNKL (UniProt E9PDK2),–,-0.088,–,0.166,0.061,–,-0.122,0.155,0.156,–
WIPI2 isoform 6 (UniProt Q9Y4P8),–,–,–,–,0.079,–,–,–,–,–
WIPI1 (UniProt Q5MNZ9),-0.025,–,-0.006,–,-0.016,-0.027,–,0.035,-0.013,-0.007
UPF3B (UniProt Q9BZI7),-0.026,-0.109,0.042,0.02,-0.005,0.017,-0.014,-0.018,-0.008,0.008
XPO1 (UniProt O14980),0.021,0.025,-0.015,0.017,0.026,-0.031,-0.045,-0.005,0.033,0.016
WSB1 (UniProt Q9Y6I7),–,–,–,–,–,0.037,–,–,–,-0.093
USP48 isoform 8 (UniProt Q86UV5),0.001,-0.059,-0.011,-0.008,0.005,0.02,-0.02,0,0.018,-0.014
ZNF845 (UniProt Q96IR2),-0.033,-0.145,0.102,0.02,-0.09,0.047,-0.123,–,–,-0.044
